Shown are actives, neighbours in structure and some others; about 19% of the full set was active somewhere.
KB-3-1 cytotox = KB-3-1 parental cell cytotoxicity. hit rate 1.4% among 400,000. Potency, µM (doses to about 46.1 µM), most hits filed as cytotoxic. KB-3-1 viability, CellTiter-Glo ATP luminescence, 72 h; further: nearly all actives have a fitted effect of over 60% in size
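KB-3-1 cells, DMEM (no phenol red) + 10% FBS; compound by pin transfer, 72 h, 37 °C. Readout: CellTiter-Glo luminescence after 10 min. Data normalized, curve-fitted.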
HT1080-NT tox = kills 2HG-producing HT-1080-NT fibrosarcoma cells; HT-1080-NT fibrosarcoma viability, CellTiter-Glo ATP luminescence, 48 h; Potency, µM (doses to about 46.1 µM), inactives show top-dose activity, negative = less viability, usual class: cytotoxic; hit rate 1.6% among 360,000; AID 686970;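 further: NT is the 2HG producing partner of a matched IDH1 knockdown line; 0% = DMSO-treated cells and -100% = media-only wells without cells; nearly all actives have a fitted effect of over 55% in size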
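Fibrosarcoma NT cells, 750 per well in 5% FBS RPMI, were exposed to compound for 48 hours. Viability: CellTiter-Glo luminescence.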
TDP1 cell noCPT = qHTS for Inhibitors of human tyrosyl-DNA phosphodiesterase 1 (TDP1): qHTS in cells in absence of CPT | DT40 Tdp1-/- hTDP1 cells, no CPT, ATP luminescence, 48 h | Potency, µM (doses to about 46.2 µM), for inactives: at the top dose activity change, negative = growth inhibition, most hits filed as inhibitors | hit rate 15% among 420,000 | AID 686978, 2013; further: nearly all actives have a fitted effect of over 55% in size
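Seeded 400 DT40-hTDP1 cells/well (vehicle DMSO, no 20 nM CPT); pinned compounds; ≥48 hr at 37 °C; CellTiter-Glo luminescence as viability measure.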
KB-V1 cytotox = KB-V1 MDR subline cytotoxicity; hit rate 3.4% among 400,000; KB-V1 MDR cells viability, CellTiter-Glo, 72 h; AID 1347076; Potency, µM (doses to about 46.1 µM), most hits filed as cytotoxic; further: nearly all actives have a fitted effect of over 60% in size
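Cells of the MDR subline KB-V1 are plated, dosed with compound at multiple concentrations, and incubated 72 h at 37 degrees C; CellTiter-Glo is then added and luminescence read after 10 min.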
HT1080 IDH1KD tx = kills HT-1080 cells with IDH1 knockdown; Potency, µM (series often up to 46.1 µM), without a hit: top-dose activity, negative = toxicity, hits mostly cytotoxic; HT-1080 IDH1 knockdown viability, ATP luminescence, 48 h; hit rate 2% among 360,000;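 further: 0% = DMSO wells and -100% = cell-free medium wells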
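Assay cells: HT-1080 with IDH1 knockdown, 750 per well, RPMI/5% FBS. Exposure: 48 h at 37 °C following 2 h pre-incubation. Read: CellTiter-Glo luminescence; fitted concentration-response, curve class assigned.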
TDP1 cell CPT = growth inhibition of DT40 Tdp1-/-;hTDP1 cells with camptothecin (screen for TDP1 inhibitors); chicken DT40 Tdp1-/-;hTDP1 cells + 20 nM CPT, ATP luminescence, 48 h; AID 686979; Potency, µM (series often up to 46.2 µM), for inactives: top-dose activity change, negative = growth inhibition, actives largely listed as inhibitors; hit rate 12% among 420,000; further: nearly all actives have a fitted effect of over 55% in size
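Cell growth measured by CellTiter-Glo luminescence after a minimum 48 h, 37 C compound exposure with 20 nM CPT in Tdp1-knockout DT40 cells stably expressing hTDP1, seeded 400/well; qHTS titration format.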
Starred values were filed as active, the others as inactive; [ ] = dose if it differs, or a comment. The call rests on the fitted dose curve; in most records, active means well fitted curve in the direction sought with a large enough effect; inconclusive means small, poorly fitted or top-dose-only effect, or another doubt; inactive means no such curve, though single readings can be large; an effect the other way counts as inactive or inconclusive. Unless noted, on the % scale 0 is the no-effect control and ±100 the full control effect; potency means the concentration at half of the fitted maximal effect.

`CC(=O)NCCCc1nc2ccccc2n1Cc1ccc(C)cc1` gave KB-3-1 cytotox inactive, HT1080-NT tox -4%, TDP1 cell noCPT -4%, KB-V1 cytotox inactive, HT1080 IDH1KD tx 6% and TDP1 cell CPT -8%.
Screening COc1ccc(C2CC(=O)C3=C(C2)Nc2ccccc2NC3c2coc3ccccc3c2=O)cc1OC (stereo not given) returned KB-3-1 cytotox inactive, HT1080-NT tox -4%, TDP1 cell noCPT 26µM*, KB-V1 cytotox inactive, HT1080 IDH1KD tx -1% and TDP1 cell CPT 16µM*.
For Cc1noc(C)c1C(=O)N1CCC[C@@]2(CCN(Cc3ccc(C#N)cc3)C2)C1 the results were TDP1 cell noCPT -13% and TDP1 cell CPT 1%.
Screening COc1cccc(C(=O)N2C(C(=O)O)CSC2c2ccccc2Cl)c1 (stereo not given) returned KB-3-1 cytotox inactive, HT1080-NT tox -1%, TDP1 cell noCPT 3%, KB-V1 cytotox inactive, HT1080 IDH1KD tx -1% and TDP1 cell CPT -3%.
For O=C(NCc1cccc(Cl)c1)c1ccc(-c2cccnc2)c2ccoc12 the results were KB-3-1 cytotox inactive, HT1080-NT tox 2%, TDP1 cell noCPT inconclusive, KB-V1 cytotox inactive, HT1080 IDH1KD tx -16% and TDP1 cell CPT inconclusive.
COc1ccc(CCNC(=O)CCNC(=O)c2ccco2)cc1 was read as KB-3-1 cytotox inactive, HT1080-NT tox 3%, TDP1 cell noCPT -8%, KB-V1 cytotox inconclusive, HT1080 IDH1KD tx 2% and TDP1 cell CPT -10%.
`CC(=O)CCn1cc([N+](=O)[O-])nc1C` gave KB-3-1 cytotox inactive, HT1080-NT tox 10%, TDP1 cell noCPT 10%, KB-V1 cytotox inactive, HT1080 IDH1KD tx 10% and TDP1 cell CPT -5%.
Screening COc1ccccc1NC(=O)CN(C)S(=O)(=O)c1cccc2cccnc12 returned KB-3-1 cytotox inactive, HT1080-NT tox 3%, TDP1 cell noCPT 18µM*, KB-V1 cytotox inactive, HT1080 IDH1KD tx 0% and TDP1 cell CPT 36%.
CCOc1ccccc1NC(C)C(=O)Nc1cc(C(F)(F)F)ccc1N1CCOCC1 (stereo not given) was read as KB-3-1 cytotox inconclusive, HT1080-NT tox -3%, TDP1 cell noCPT 18µM*, KB-V1 cytotox 5.8µM*, HT1080 IDH1KD tx -24% and TDP1 cell CPT inconclusive.
CCC(=O)Nc1cccc(C(=O)/C=C/c2ccc(F)cc2)c1 was read as KB-3-1 cytotox inconclusive, HT1080-NT tox -30%, TDP1 cell noCPT 2.6µM*, KB-V1 cytotox inactive, HT1080 IDH1KD tx inconclusive and TDP1 cell CPT 4.6µM*.
For Cc1[nH]c2ccccc2c1/C=C/c1cc[n+](C)cc1 the results were KB-3-1 cytotox 10µM*, HT1080-NT tox -23%, TDP1 cell noCPT 0.92µM*, KB-V1 cytotox inactive, HT1080 IDH1KD tx -7% and TDP1 cell CPT 0.65µM*.
`CCOC(=O)c1cc(OC)c2cccc(CN3CCCC(C)(C(=O)NCCOC)C3)c2c1` (stereo not given) gave KB-3-1 cytotox inactive, HT1080-NT tox -8%, TDP1 cell noCPT 6.5µM*, KB-V1 cytotox inactive, HT1080 IDH1KD tx inconclusive and TDP1 cell CPT 9.2µM*.
Screening CC(C)(C)NC(=O)C(c1ccco1)N(Cc1ccc(F)cc1)C(=O)c1snc(C(N)=O)c1N (stereo not given) returned KB-3-1 cytotox inactive, HT1080-NT tox -4%, TDP1 cell noCPT -3%, KB-V1 cytotox 18µM*, HT1080 IDH1KD tx 2% and TDP1 cell CPT 13%.
Screening COc1ccc(-c2noc(CCC(=O)NCCCN3CCC(Cc4ccccc4)CC3)n2)cc1 returned KB-3-1 cytotox inconclusive, HT1080-NT tox inconclusive, TDP1 cell noCPT 15µM*, KB-V1 cytotox inconclusive, HT1080 IDH1KD tx inconclusive and TDP1 cell CPT 15µM*.
For c1csc(CNc2nc(CN3CCCC(c4nc5ccccc5o4)C3)nc3ccccc23)c1 (stereo not given) the results were TDP1 cell noCPT inconclusive and TDP1 cell CPT 11%[9.04 µM].

Bioassay records from PubChem.
